# According to PubChem BioAssay AID463212 (Sanford-Burnham Center for Chemical Genomics, 2010):
# Hit rate of the full screen: of about 330,000 compounds, about 4,400 (1.3%) were called active.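 The calls were made as follows: active = growth inhibition of the mutant yeast at or above 50%; inactive = the rest.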 For the sample, actives were picked, then their nearest neighbours and some compounds at random.
# Test: growth inhibitors of tim23-1 mutant yeast, primary screen, luminescence, uHTS (AID 463212);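 also: temperature-sensitive mutant grown at 25 °C; plate controls were DMSO-treated mutant yeast for no effect and medium wells lacking yeast for full effect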
# Conditions: S. cerevisiae tim23-1 growth, BacTiter-Glo luminescence, 24 h; at 20 µM; hits give high values
row,SMILES,inhibition
1,Cc1ccc2nc(SCC(=O)N3CC(C)OC(C)C3)nc(=O)n2c1 (stereo not drawn),10.2% (inactive)
2,CCC(=O)Nc1sc(C(=O)Nc2ccccc2)c(C)c1C(=O)OC,32% (inactive)
3,COc1ccc2ccccc2c1CNc1nnnn1C,-0.932% (inactive)
4,O=C(NCc1ccc2c(c1)OCO2)C1CCCN(S(=O)(=O)c2cccs2)C1 (stereo not drawn),7.36% (inactive)
5,CCc1nnc(NS(=O)(=O)c2ccc(NC(=S)NC(=O)c3cccs3)cc2)s1,18.7% (inactive)
6,Cn1nc(C(F)(F)F)c(-c2ccc(F)cc2)c1NC(=O)CSCC(=O)O,-1.38% (inactive)
7,Cc1nn(-c2ccccc2)c(Cl)c1/C=C/C(=O)c1ccc(O)cc1,50.6% (active)
8,CC(OC(=O)c1ccc([N+](=O)[O-])cc1)C(=O)NCC1CCCCC1 (stereo not drawn),3.5% (inactive)
9,Cc1cc2ncn(CCCCOc3ccccc3)c2cc1C,51.5% (active)
10,O=C(Nc1ccc(Br)cn1)c1ccc([N+](=O)[O-])o1,43.4% (inactive)
11,COc1ccc(CCNC(=O)CN(c2ccccc2)S(C)(=O)=O)cc1,10.1% (inactive)
12,COc1ccc(NC(=O)Nc2cccc3cccnc23)cc1,58.6% (active)
13,CCOC(=O)C1=C(C)N(C[C@@H]2CC[C@@H](Cc3ccc(-c4ccccc4)cc3)O2)C(=O)NC1c1ccc([N+](=O)[O-])cc1 (stereo partly drawn),34.6% (inactive)
14,CCOC(=O)CSc1nnc(CNC(=O)Cc2ccccc2)n1-c1ccccc1OC,7.97% (inactive)
15,CC(C)(C)c1ccc(Oc2ccc(N)cc2)cc1,60.7% (active)
16,CCCCC(NC(=O)c1cccc(Br)c1)C(=O)O (stereo not drawn),4.77% (inactive)
17,O=C(c1ccncc1)N1CCN(S(=O)(=O)c2cccc([N+](=O)[O-])c2)CC1,3.41% (inactive)
18,O=S(=O)(Nc1cccc(-n2cnnn2)c1)c1cnc(Cl)c(Cl)c1,-3.26% (inactive)
19,CCc1ccc(S(=O)(=O)NCC(O)COc2ccc(OC)cc2)cc1 (stereo not drawn),13.2% (inactive)
20,CSc1ccccc1NC(=O)c1cc(C2CC2)on1,15.5% (inactive)
21,Cc1ccc(NC(=O)Cn2c(=O)n(CCC(=O)NC3CCN(Cc4ccccc4)CC3)c(=O)c3ccccc32)cc1,-1.05% (inactive)
22,CC(C(=O)Nc1ccccc1-c1ccccc1)N1CCOCC1 (stereo not drawn),7.67% (inactive)
23,CCOC(=O)c1ccc(NC(=O)c2cccnc2)cc1,13.2% (inactive)
24,Cc1ccnc(NC(=O)CCC(=O)N(CC(=O)NCCc2ccccc2)Cc2cccs2)c1,6.97% (inactive)

row,SMILES,inhibition
1,O=[N+]([O-])c1ccc2c(c1)Nc1nc3ccccc3nc1N2,59.9% (active)
2,O=C(Nc1nnc(SCc2c(Cl)cccc2Cl)s1)c1cccc([N+](=O)[O-])c1,-8.16% (inactive)
3,Cc1ccc(NC(=O)c2nc[nH]c2C(=O)N2CCCCC2)c(C(=O)c2ccccc2)c1,6.29% (inactive)
4,NC(=O)COc1ccc(/C=N/NC(=O)C2CCCN2S(=O)(=O)c2ccc(Cl)cc2)cc1 (stereo not drawn),4.5% (inactive)
5,O=C(Nc1cccc(F)c1)NC1CCCc2ccccc21 (stereo not drawn),19.8% (inactive)
6,CCN(CC)C(=O)c1nc[nH]c1C(=O)N(C)Cc1ccccc1,8.93% (inactive)
7,CCC(CC)NC(=O)/C=C/c1cccc([N+](=O)[O-])c1,17.4% (inactive)
8,Cc1ccc(S(=O)(=O)N2CCC(C(=O)OCC(=O)N3CC(=O)Nc4ccccc43)CC2)cc1,14.9% (inactive)
9,CCc1ccc(C2C(C#N)=C(N)N(N3CCOCC3)C3=C2C(=O)CC(C)(C)C3)s1 (stereo not drawn),5.14% (inactive)
10,O=C(/C=C/c1ccc(Cl)cc1Cl)c1cccnc1,31.1% (inactive)
11,COc1ccc2sc(-c3ccccc3OC)c(-c3ccc(OCCN4CCCC4)cc3)c2c1,-0.331% (inactive)
12,COc1ccc(NC(C)=O)cc1NC(=O)CN1CCN(C2c3ccccc3-c3ccccc32)CC1,26.8% (inactive)
13,CC1CC2=C(CC1/C=N/NC(N)=S)C(C)(C)CCC2 (stereo not drawn),50.5% (active)
14,CCc1ccc(Oc2nc([N+](=O)[O-])nn2C)cc1,27.6% (inactive)
15,COC(=O)c1c(NC(=O)CCN2CCOCC2)sc2c1CCCC2,26% (inactive)
16,Cc1ccc(C(=O)Oc2ccc(C(=S)N3CCOCC3)cc2)cc1,-1.92% (inactive)
17,COC(=O)c1c(NC(=O)COc2ccc(Cl)cc2Cl)sc2c1CC(C)(C)NC2(C)C,60.1% (active)
18,COc1ccc(OC)c(NC(=O)CN(Cc2ccc(Cl)cc2)S(C)(=O)=O)c1,9.4% (inactive)
19,Cc1ccc(-n2c(SCC(=O)N/N=C/C=C/c3ccccc3[N+](=O)[O-])nc3ccccc3c2=O)cc1,12.1% (inactive)
20,COc1ccc(/C=N/Nc2ccccc2C(=O)O)cc1,17% (inactive)
21,O=C(N/N=C/c1ccco1)c1csc2c1CCCC2,22.8% (inactive)
22,CCCc1[nH]nc2c1C(c1ccc(OC)c(Cn3nc(C)c(Br)c3C)c1)C(C#N)=C(N)O2 (stereo not drawn),0.046% (inactive)
23,COc1cc(C2CC(=O)Oc3cc(OC)c(OC)c(OC)c32)cc(OC)c1OC (stereo not drawn),27.3% (inactive)
24,COc1ccc(C(=O)CC(=O)c2ccc(C)cc2)c(O)c1,29.8% (inactive)

row,SMILES,inhibition
1,COc1cc(/C=C(\C#N)c2nc3ccccc3[nH]2)ccc1O,56.4% (active)
2,COC(=O)c1ccc(CNC(=O)c2ccc(S(=O)(=O)N3CCCCCC3)cc2)cc1,15.9% (inactive)
3,CN(c1ccccc1)S(=O)(=O)c1cccc(NC(=O)Cc2c(F)cccc2Cl)c1,23.3% (inactive)
4,CCOc1cc(/C=C2\SC(N3CCCC(C)C3)=NC2=O)ccc1O (stereo not drawn),51.4% (active)
5,CCc1nnc(NS(=O)(=O)c2ccc(NC(=O)c3cccc(OC(F)(F)C(F)F)c3)cc2)s1,-1.08% (inactive)
6,O=C(c1ccccc1)c1cccn1CC(=O)N1CCN(c2ccc(F)cc2)CC1,17.4% (inactive)
7,COc1cc([N+](=O)[O-])ccc1NC(=O)COC(=O)CCOc1ccc(C)cc1,73.7% (active)
8,O=C(O)CN(Cc1ccco1)S(=O)(=O)c1ccc(F)cc1,-1.65% (inactive)
9,Cc1ccc(-n2cnc3ncnc(-c4ccccc4)c32)cc1,15.5% (inactive)
10,COc1cnc(-c2ccccn2)nc1Oc1ccc(C(C)(C)C)cc1,41.2% (inactive)
11,COCCNC(=O)/C(C#N)=C/c1cccc(OCc2ccccc2)c1,68.2% (active)
12,CCCc1cc(=O)[nH]c(SCC(=O)OCc2ccccc2)n1,6.03% (inactive)
13,CCSc1sc(CC)cc1C=O,-3.29% (inactive)
14,O=C1[C@@H](c2ccccc2)[C@@H](c2ccccc2)N1c1cccnc1,70.3% (active)
15,COc1ccc(C2NC(=O)c3ccccc3N2)cc1 (stereo not drawn),16.7% (inactive)
16,CN=C(c1ccccc1)c1c(C)cccc1C,3.2% (inactive)
17,Cc1cc(NC(=O)c2ccc(F)cc2)ccc1NC(=O)c1ccco1,13.5% (inactive)
18,CCOc1cccc(=O)c2c(C)n(CC3CCCO3)c(C)c12 (stereo not drawn),-1.14% (inactive)
19,NS(=O)(=O)c1ccc(NC(=S)N2CCCC2)cc1,-14.9% (inactive)
20,Cc1oc2c(c1C(=O)N1CCOCC1)C(=O)c1ccccc1C2=O,69% (active)
21,O=C(Nc1ccccc1)c1cc2ccccc2[nH]1,-6.12% (inactive)
22,Cc1cc(Cl)ccc1C(=O)C1CCCN(C(=O)c2nonc2C)C1 (stereo not drawn),41.7% (inactive)
23,COC(=O)CNC(=O)c1cc(-c2ccncc2)nc2ccccc12,10.9% (inactive)
24,COc1ccc(CN2CCCCC2C)cc1OC (stereo not drawn),10.1% (inactive)

row,SMILES,inhibition
1,O=C(CNC(=O)c1ccc(Cl)cc1Cl)NCC(=O)Nc1ccccc1N1CCOCC1,3.5% (inactive)
2,COc1ccc(Nc2nc(N)nc(CSC(=S)N3CCC(C)CC3)n2)cc1,50% (inactive)
3,Nc1ccccc1SC(C[N+](=O)[O-])c1ccccc1 (stereo not drawn),81.4% (active)
4,Nc1cc(N)nc(SCC(=O)Nc2cccc(S(=O)(=O)N3CCCCC3)c2)n1,-8.43% (inactive)
5,Cc1cccc(C)c1NC(=O)CSc1nnc(-c2ccccc2)n1Cc1ccc2c(c1)OCO2,3.97% (inactive)
6,Cc1cccc(-n2ncc(Cl)c(Cl)c2=O)c1,13.8% (inactive)
7,COC(=O)c1ccccc1NC(=O)CSc1nc2c(c(=O)[nH]1)CCC2,16% (inactive)
8,Cc1c(C)c2ccc(OCC(=O)N3CCN(c4cccc(Cl)c4)CC3)cc2oc1=O,-6.57% (inactive)
9,NC(=O)c1ccsc1NC(=O)c1ccco1,6.25% (inactive)
10,O=C(NCCSc1ncc(-c2ccccc2)[nH]1)c1ccco1,-8.72% (inactive)
11,Cc1cccc(NC(=S)Nc2ccc(Cl)c(Cl)c2)c1,60.8% (active)
12,CCCC(C)c1nnc(NC(=O)C2CC(=O)N(c3ccc(OCC)cc3)C2)s1 (stereo not drawn),16% (inactive)
13,CC(=O)C1=C(O)C(=O)N(c2cccnc2)C1c1ccc([N+](=O)[O-])cc1 (stereo not drawn),4.69% (inactive)
14,c1ccc(-c2nnc(N3CCOCC3)c3ccccc23)cc1,-18.2% (inactive)
15,O=C(CO/N=C/c1ccc(OC(F)F)cc1)NCc1ccc(F)cc1,8.87% (inactive)
16,O=C(CCCN1C(=O)CCC1=O)Nc1ccc(Cl)c(C(F)(F)F)c1,-4.71% (inactive)
17,CCc1nnc(NS(=O)(=O)c2ccc(NC(=S)NC(=O)/C=C/c3cccs3)cc2)s1,96.1% (active)
18,N/C(=N\OC(=O)CCc1ccccc1)c1cccnc1,18.1% (inactive)
19,O=C(/C=C/c1ccccc1)N/C(=C/c1ccccc1)C(=O)Nc1ccccc1O,19.1% (inactive)
20,CCC(=O)Nc1nc(C)c(C(=O)Nc2cccc(Cl)c2)s1,57.9% (active)
21,CSc1ccccc1OCc1cc(C(=O)N2C[C@H]3CC[C@H]2C3)no1,18.7% (inactive)
